Only some compounds are listed: those with a hit (about 22% of all), similar ones and a draw of the others.
CYP2C19 act = cytochrome P450 2C19 (human) activation. P33261. recombinant CYP2C19, luciferin-H EGE luminescence; hits give high values; 0 = fully inhibited enzyme, 1 = untreated enzyme. activation factor at 5 µM. 96,000 tested, under 10 active. AID 1025;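 active means activation factor of at least 2 at 5 µM in the primary screen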
Target sequence (P33261 whole entry, looked up): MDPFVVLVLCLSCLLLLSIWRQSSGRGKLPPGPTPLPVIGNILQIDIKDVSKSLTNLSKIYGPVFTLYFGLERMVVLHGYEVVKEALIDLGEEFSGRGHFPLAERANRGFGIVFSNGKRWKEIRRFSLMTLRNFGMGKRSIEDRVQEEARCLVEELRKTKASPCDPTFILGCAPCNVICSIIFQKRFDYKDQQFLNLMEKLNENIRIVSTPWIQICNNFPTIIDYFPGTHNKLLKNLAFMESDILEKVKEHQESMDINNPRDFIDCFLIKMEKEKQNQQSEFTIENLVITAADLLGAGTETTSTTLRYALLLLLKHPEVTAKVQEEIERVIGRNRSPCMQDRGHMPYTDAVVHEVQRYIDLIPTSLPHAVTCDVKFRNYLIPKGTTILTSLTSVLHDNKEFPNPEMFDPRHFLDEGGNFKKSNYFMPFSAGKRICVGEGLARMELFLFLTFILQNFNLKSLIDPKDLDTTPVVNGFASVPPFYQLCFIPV
CYP2C9 act = increases human cytochrome P450 2C9 activity | recombinant CYP2C9, luciferin-H conversion, luminescence; hits give high values; factor 1 = untreated enzyme, 0 = blocked | activation factor at 5 µM | hit rate 1.4% among 96,000 | AID 1024 | P11712;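 active means activation factor of 2 or more for CYP2C9 at a 5 µM dose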
Measles CPE = protection of cells from measles virus | protection (pct of control), % at 4 µM | Measles virus-infected cells, CPE protection, absorbance | hit rate 1.5% among 140,000; in the data active means protection mostly above about 24%, no sharp cut-off; inactive means mostly below about 26%
CYP2C9 inh = blocks human cytochrome P450 2C9; CYP2C9 Supersomes, luciferin-H conversion, luminescence; inhibition, % at 5 µM; hit rate 20% among 96,000; AID 777;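 active means blocking of liver enzyme CYP2C9 beyond about 50% at 5 µM, limit read from the data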
CYP2C19 inh = human CYP2C19 inhibition; inhibition, % at 5 µM; hit rate 21% among 96,000; CYP2C19 Supersomes, luciferin-H EGE luminescence, 30 min;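 active means CYP2C19 inhibition above a set limit at 5 µM in the primary screen, cut at about 50% in these data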
A number is an active result; - = inactive; . = not tested or not shown.

SMILES	CYP2C19 act	CYP2C9 act	Measles CPE	CYP2C9 inh	CYP2C19 inh
CC1(C)CC(=O)c2cc(OCC(=O)NCc3cccnc3)ccc2O1	-	-	-	-	-
O=C(NCc1cccnc1)C1CCCN(S(=O)(=O)c2ccccc2)C1 (configuration not stated)	-	-	-	83	87
COc1ccc(N2CCN(C(=O)CN(c3ccccc3)S(C)(=O)=O)CC2)cc1	-	-	-	-	-
COc1ccc(OC)c(S(=O)(=O)NCCC2=CCCCC2)c1	-	-	-	89.3	100.3
CCOc1ccccc1C(=O)N(CN1CCCC1=O)c1cccc(Cl)c1	-	-	-	-	-
O=C(CSc1nnc(Cc2cccs2)n1-c1ccccc1)NC1CCCCC1	-	-	-	72	55
CCC1c2ccc(C)n2CCN1C(=O)Nc1ccccc1C(=O)OC (configuration not stated)	-	-	-	59	86
COc1cc(C2Nc3ccc4ncccc4c3C3=C2C(=O)CCC3)cc(OC)c1O (configuration not stated)	-	-	-	83	-
Cc1ccc2[nH]c3c(c2c1)CCC3=O	-	-	-	-	-
Cc1cc([N+](=O)[O-])cnc1NC(C)c1ccccc1 (configuration not stated)	-	-	-	-	65
NNC(=O)Cn1c(SCc2ccccc2)nc2ccccc21	-	-	-	-	96
COc1cc(/C=C(\NC(C)=O)C(=O)NC(C)(C)C)ccc1OC(C)=O	.	.	-	.	.
c1ccc(OCc2nn3c(Cn4cnc5ccccc54)nnc3s2)cc1	-	-	-	-	-
CC1CN(Cc2ccccn2)CCC1=O (configuration not stated)	.	.	-	.	.
O=C(Nc1ccccc1)N1CCN2C(=O)c3ccccc3C12c1ccccc1 (configuration not stated)	-	-	-	96	93
Cc1ccc(-n2ncc3c2ncn2c(C)nnc32)cc1C	-	-	-	-	-
COC(=O)C1=C(C)N=C2SC(C#N)=C(N)N2C1c1cccc(OC)c1 (configuration not stated)	-	-	-	91.7	96.0
O=C(CCCn1c(=O)[nH]c2ccccc2c1=O)N1CCN(c2ccccn2)CC1	.	.	-	.	.
c1ccc(C2C3=C(Nc4ncnn42)c2ccccc2CCC3)cc1 (configuration not stated)	-	-	-	-	52
COc1ccc(N2CCN(C(=O)CCCC3=NS(=O)(=O)c4ccccc4N3)CC2)cc1	-	-	-	-	-
Cc1cc(Cl)ccc1OCC(=O)NCCCN1CCOCC1	-	-	-	-	-
CC(C)Oc1ccc(C(=O)Nc2ccc(Cl)c(S(=O)(=O)Nc3ccc(Cl)cc3)c2)cc1	.	.	-	.	.
CCC(=O)N1CCn2c1nc1ccccc12	-	-	-	-	-
CCCC(c1nnnn1C1CCCC1)N1CCN(c2ccccc2F)CC1 (configuration not stated)	-	-	-	97	80
Cc1ccc(Cl)cc1N1CCN(C(=O)c2ccc(CN3CCOCC3)cc2)CC1	-	-	-	66.7	59.5
SMILES	CYP2C19 act	CYP2C9 act	Measles CPE	CYP2C9 inh	CYP2C19 inh
CCOc1ccc(NCc2nnc(SCc3ccc(Cl)cc3)n2-c2ccccc2)cc1	.	.	-	.	.
O=C(Nc1nnc(C23CC4CC(CC(C4)C2)C3)s1)c1ccc(N2C(=O)CCC2=O)cc1	-	-	-	-	-
O=C(CSc1nncs1)NCc1ccc2c(c1)OCO2	-	-	.	-	59
CC(C)CC(=O)O/N=C1\C(=O)N(c2ccccc2)c2ccccc21	-	-	-	-	-
O=C(CCNC(=O)c1ccc(Cl)cc1)Nc1c(F)c(F)cc(F)c1F	.	.	-	.	.
O=C(c1ccc(Cl)c(Cl)c1)c1cc(-c2ccccn2)c(N2CCOCC2)s1	-	-	-	65	-
O=C(CSc1nnc(C2CC2)n1Cc1ccccc1)c1cc2ccccc2o1	-	-	-	88	93
CC1CCc2c(sc3ncnc(N4CCOCC4)c23)C1 (configuration not stated)	-	-	-	-	-
COc1ccc(C(CNC(=O)COc2ccccc2C#N)N2CCOCC2)cc1 (configuration not stated)	-	-	-	60	-
Oc1ccc(-c2n[nH]c(=S)n2-c2ccc3c(c2)OCCO3)c(O)c1	.	.	60	.	.
CCNC(=S)NNC(=O)c1cc(C)on1	-	-	-	-	-
Cc1ccc(-c2cc(-c3cccc(F)c3)n[nH]2)c(O)c1	-	-	-	70.1	-
COc1c(C)cc(Br)cc1C(=O)Nc1cccc(-c2nc3ncccc3o2)c1	-	-	-	54.2	91.7
O=C(CSc1nnc(-c2ccco2)n1Cc1ccco1)NCc1cccs1	-	-	-	57.0	51.1
CN(C)S(=O)(=O)c1cccc(C(=O)Nc2cc(Cl)ccc2O)c1	-	-	-	67	-
Cc1c(C(=O)NCc2cccnc2)oc2c1C(=O)CC(C)(C)C2	-	-	-	56	80
CC(/C=N/NC(=O)Cc1cc(=O)[nH][nH]1)=C\c1ccccc1	-	-	-	-	-
COc1ccc(C)cc1NC(=O)CN1CCN(S(=O)(=O)c2ccc(C(C)C)cc2)CC1	-	-	-	87.8	85.9
COC(=O)c1c(C)[nH]c(C(=O)CSc2nnnn2-c2ccccc2)c1C	-	-	-	-	-
Cc1ccc(-c2nnc(SCc3ccccc3F)o2)cc1	-	-	-	-	-
COc1cccc(Nc2nnc(SCC(=O)N(CC(C)C)CC(C)C)s2)c1	-	-	-	-	-
Cc1ccc2nc(CSc3nnc(Nc4ccccc4F)s3)cc(=O)n2c1	.	.	-	.	.
Cc1cccc(NC(=O)CN2C(=O)N/C(=C/c3cc(C)n(C(C)C)c3C)C2=O)c1	-	-	-	71	-
Cc1sc2ncnc(OCC(=O)N3CCN(S(=O)(=O)c4ccccc4)CC3)c2c1C	.	.	-	.	.
N#Cc1nc(Cc2ccccc2)oc1N1CCN(c2ccccc2)CC1	-	-	-	-	-
SMILES	CYP2C19 act	CYP2C9 act	Measles CPE	CYP2C9 inh	CYP2C19 inh
COc1ccc(Cl)cc1C(=O)CSc1nnnn1C1CCCC1	-	-	-	-	76
CC1Cc2ccccc2N1C(=O)CSc1nnnn1C(C)C (configuration not stated)	-	-	-	52	-
O=c1c2cc(N3CCOCC3)ccc2[nH]c(=S)n1Cc1ccc(Cl)cc1	-	-	-	57.9	-
O=C(CSc1nc(N2CCCCC2)nc(N2CCCCC2)n1)Nc1nccs1	-	-	-	67.4	-
CCN(CC)S(=O)(=O)c1ccc(N=Cc2c(C)c(C#N)c(=O)n(C)c2O)cc1	.	.	-	.	.
Cc1nc(NC(=O)c2ccco2)sc1-c1csc(Nc2ccc(Cl)cc2)n1	-	-	-	-	-
C=CCn1c(SCc2ccccc2C#N)nnc1-c1ccccc1O	-	-	-	-	98
Cn1nc(C(F)(F)F)c(/C=N/OC(=O)c2ccc(Cl)cc2)c1Cl	-	-	-	-	-
Cc1ccc(C)c(N2CCN(C(=O)C(Cc3ccccc3)n3cccc3)CC2)c1 (configuration not stated)	-	-	-	-	97
CCc1cc2c(=O)n(Cc3ccco3)c(SCC(=O)N3CCCc4ccccc43)nc2s1	-	-	-	87.2	-
O=c1[nH]c(/C=C/c2ccccc2OC(F)F)nc2c1cnn2-c1ccccc1	.	.	-	.	.
CCNS(=O)(=O)c1ccc(Br)c(OC)c1	-	2.2	-	-	-
O=C(NCCN1C(=O)CCC1=O)c1ccncc1	-	-	-	-	-

Screens as filed in PubChem BioAssay.
